USP30 block: human USP30 deubiquitinase inhibition; hit rate 5.3% among 47,000; inhibition, % at 25 µM; purified USP30, Ub-rhodamine cleavage fluorescence; Q70CQ3
USP17 inh: inhibitors of human USP17 deubiquitinase; A8MUK1; purified USP17, Ub-rhodamine cleavage fluorescence, 3 h; inhibition, % at 50 µM; hit rate 6.5% among 47,000; AID 1645855
Target sequence (A8MUK1 whole entry, looked up): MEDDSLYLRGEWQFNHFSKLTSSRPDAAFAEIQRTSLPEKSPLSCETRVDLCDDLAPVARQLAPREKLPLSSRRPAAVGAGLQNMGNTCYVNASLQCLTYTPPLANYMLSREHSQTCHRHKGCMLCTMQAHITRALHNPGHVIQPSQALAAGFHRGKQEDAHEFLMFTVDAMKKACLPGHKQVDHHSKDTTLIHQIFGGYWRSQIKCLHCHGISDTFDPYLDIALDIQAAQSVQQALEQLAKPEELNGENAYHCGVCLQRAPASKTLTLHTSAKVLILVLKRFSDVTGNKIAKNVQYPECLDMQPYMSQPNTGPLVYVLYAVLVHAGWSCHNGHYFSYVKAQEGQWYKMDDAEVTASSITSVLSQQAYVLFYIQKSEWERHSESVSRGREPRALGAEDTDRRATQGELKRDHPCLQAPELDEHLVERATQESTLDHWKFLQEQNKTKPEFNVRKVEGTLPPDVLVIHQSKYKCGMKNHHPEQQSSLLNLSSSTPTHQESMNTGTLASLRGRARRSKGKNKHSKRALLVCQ
USP28 inh: human USP28 deubiquitinase inhibition. Q96RU2. purified USP28, Ub-rhodamine cleavage fluorescence, 30 min. inhibition, % at 25 µM. hit rate 3% among 47,000. AID 1645857
Starred values were filed as active, the others as inactive; i = inactive; · = no result given. In the library only some 11% were active in any assay of this set; here they are far more common. No stated cut-off is given here; in the data, active means inhibition above about 30%; inactive means the rest.

SMILES	USP30 block	USP17 inh	USP28 inh
CCOC(=O)CCn1c(=O)c2c(nc3oc(C(C)(C)C)cn32)n(C)c1=O	32*	15	12
CCC(C)C1C(=O)N2NCCCC2C(=O)N2NCCCC2C(=O)N(C)C(Cc2ccccc2)C(=O)N2CCCC2C(=O)NC(Cc2ccccc2)C(=O)N1O (stereo not drawn)	26	6	17
O=C(CSc1ccc2nnc(CCNS(=O)(=O)c3ccccc3)n2n1)NCc1ccc(F)cc1	16	39*	12
COc1ccc(C2CC(=O)N(CC(=O)Nc3ccc(NC(C)=O)cc3)c3ccccc3S2)cc1OC (stereo not drawn)	·	37*	·
Cn1cnc(S(=O)(=O)N2CCCCC2c2nc3ccccc3[nH]2)c1 (stereo not drawn)	-36	-6	-9
CC(=O)c1c(C)[nH]c(-c2csc(N)n2)c1C	i	-168	-235
Cc1cc(C(=O)Nc2cc(C)n(Cc3ccc(Cl)cc3)n2)no1	1	11	72*
O=C1NCc2c1c1c3ccccc3[nH]c1c1[nH]c3ccccc3c21	37*	51*	19
COc1ccccc1C(=O)NCc1nc2ccccc2n1Cc1cc(C)ccc1C	71*	67*	-7
CCc1ccc(NC(=O)Cn2cnc(S(=O)(=O)N3CCCC3)c2)cc1	14	21	7
Cc1c(NC(=O)COc2ccc(C3CCCCC3)cc2)cccc1-c1nc2ncccc2o1	22	43*	7
CC1C(=O)N2CCCc3cc(NC(=O)c4ccc(F)cc4)cc1c32 (stereo not drawn)	-7	13	16
Cc1ccc(NC(=O)COc2cccc3c(=O)n(C)ccc23)c(C)c1	-39	10	29
Cc1nc2ccccc2c2oc(C(=O)Nc3ccc4c(c3)OCCO4)cc12	-9	0	22
COC(=O)c1ccc2c(=O)n(CCCCCC(=O)NCc3cccc(Cl)c3)c(=O)[nH]c2c1	62*	31*	16
N#Cc1nc(-c2ccc(Cl)cc2)oc1NCc1ccccc1	16	-6	4
CC(C)(C)c1cc(C(=O)N2CCCC(c3ccnc4nc(C(F)(F)F)nn34)C2)n[nH]1 (stereo not drawn)	10	0	-8
CN(CC(=O)NCCC1=CCCCC1)c1nnc(N2CCCCC2=O)s1	-9	-21	-11
N#C/C(=C/c1ccc(OCc2cccc(C(=O)O)c2)cc1)c1ccccc1	26	27	26
CN(C)CCCn1c(-c2ccccc2)cc(-c2ccccc2)cc1=O	7	-6	6
COCCN1C(=O)C[C@@H]2[C@H]1CCN2C(=O)c1cncc(C)c1	31*	7	16
CC(=O)c1ccc(NC(=O)CN(CC(=O)Nc2ccc(C(C)=O)cc2)Cc2ccccc2)cc1	·	12	·
Cc1nn(-c2ccccc2)c(C)c1NC(=O)c1cnn(Cc2ccccc2)c1	17	17	31*
COc1ccc(-n2cc(C(=O)NC(C)c3ccc4c(c3)OCCO4)c3ccccc3c2=O)cc1 (stereo not drawn)	36*	22	25
O=C(NCc1noc(Cc2ccccc2)n1)c1ccc(-c2noc(C3CC3)n2)cc1	17	9	13
SMILES	USP30 block	USP17 inh	USP28 inh
COc1ccc(CC(=O)NCCc2cn3ccc(C)cc3n2)cc1	19	0	4
Cc1nn(C)c(NC(=O)Nc2ccc(F)cc2F)c1C1=CCCCC1	-8	0	-11
O=c1[nH]c2ccccc2c(O)c1-c1nc(-c2ccc3c(c2)OCO3)no1	3	2	0
COCCN(C)C(=O)c1c2c(NCC3CC3)ncnc2n2ccccc12	-432	-60	-98
CCOc1cc2c(cc1OCC)C(c1cc3c(cc1Br)OCO3)NCC2 (stereo not drawn)	-7	-7	1
CCOc1ccc(NC(=O)CSc2nc3n[nH]c(C)c3c(=N)n2-c2ccc(OC)cc2)cc1	52*	9	11
COc1ccc(C(=O)NCc2noc(C3CCCC3)n2)cc1OC	·	-4	·
COc1ccc(NC(=O)COc2cc(CSc3ccccc3)ncc2OC)cc1	43*	61*	17
COc1ccc(/C=C/C(=O)Nc2cccc(S(=O)(=O)Nc3ccccc3Cl)c2)c(OC)c1	69*	7	52*
CCn1cc(CC(=O)NCc2ccncc2)c2cccnc21	-31	-15	-17
CCOc1ccc2c(c1)c(=O)c(C(=O)c1ccc(C)cc1)cn2CC(=O)Nc1ccc(C)cc1	10	8	12
COc1cccc2sc(N3CCN(C(=O)CCc4ccccc4)CC3)nc12	17	6	14
Cc1c(CC(=O)N2CCN(c3ccccn3)CC2)c(=O)oc2cc(O)c(Cl)cc12	15	3	0
O=C(Nc1ccc(Cl)cc1)c1cc(-c2ccccn2)n[nH]1	13	6	8
O=C(Cn1nnc(-c2ccc(F)cc2)n1)NCCc1ccccc1	2	74*	4
c1cc(-c2cnc(C3CC3)nc2C2CCCNC2)ccn1 (stereo not drawn)	-39	9	5
O=C(COC(=O)c1ccc2[nH]c3c(c2c1)CCCC3)Nc1ccccc1Cl	-2	11	7
COc1ccc2c(c1)c(C(=O)CSc1nc(C)nc3c1oc1ccccc13)c(C)n2C	28	23	1
COc1ccccc1C(NC(=O)CCC1(C)NC(=O)NC1=O)c1ccccc1 (stereo not drawn)	12	5	4
COc1ccc(OC)c(CCNC(=O)c2ccc(CSc3nc4ccncc4[nH]3)cc2)c1	-4	-18	3
CCn1c(=O)c(N2CCC(C(=O)NCc3ccccc3C)CC2)nc2cccnc21	-1	-3	-9
COc1ccc(CCNC(=O)c2cc3c(s2)-c2ccccc2OC3)cc1	·	37*	·
CCN(CC)c1ccc2nnc(CCC(=O)Nc3cc(C)ccn3)n2n1	6	3	10
Cc1ccc(S(=O)(=O)N[C@@H](Cc2ccccc2)C(=O)N2CCC(C(=O)N3CCC[C@H]3C(=O)O)CC2)cc1	21	6	10
CCN(CC)C(=O)CN1CCC(Nc2nc3c(c(=O)[nH]2)CCCC3)CC1	-27	-14	-9
SMILES	USP30 block	USP17 inh	USP28 inh
N#CNc1nc2ccccc2[nH]1	1	0	-5
c1cncc(CN2CCC[C@H]2c2nc(-c3ccc(N4CCOCC4)nc3)no2)c1	-19	-22	-2
COc1ccc2c(c1)CCc1c-2n[nH]c1C(=O)N1CCN(c2ccccn2)CC1	0	-14	12
CN1CCCn2cc(S(=O)(=O)NCc3ccccc3)cc2C1=O	2	0	-1
Cc1cc(C)n(CC2CN(Cc3ccc(F)cc3C#N)CCO2)n1 (stereo not drawn)	-13	·	-4
COc1ccc(NC(=O)COc2cccc(-c3noc(-c4ccco4)n3)c2)cc1	-45	-13	-23
c1ccc2c(-c3nnc(C4CC4)o3)nnc(NC3CCCCC3)c2c1	19	1	15
CCc1nn2c(S(=O)(=O)N3CCN(c4ccccc4)CC3)c(C)nc2s1	39*	6	8
O=S(=O)(NC1CC1)c1ccc(S(=O)(=O)N2CCN3CCCC3C2)cc1 (stereo not drawn)	0	-7	0
COc1ccc(NC(=O)c2[nH]nc3c2CCc2ccccc2-3)c(OC)c1	-53	15	11
O=c1cc(-c2ccc(F)cc2)oc2ccc(F)cc12	0	31*	-10
N#Cc1cccc(S(=O)(=O)c2c[nH]c3cc(Cl)ccc3c2=O)c1	-13	46*	1
CCn1c(CSc2ccccn2)nc2cc(S(=O)(=O)N(C)C)ccc21	-40	-14	7
COc1ccccc1NC(=O)c1ccc(S(=O)(=O)N(C)Cc2ccccc2)cc1	34*	18	24
Cc1ccc(Cc2nc(-c3ccc(-n4ccnc4)nc3)no2)cc1	12	12	25
